TDP1 cell CPT = growth inhibition of DT40 Tdp1-/-;hTDP1 cells with camptothecin (screen for TDP1 inhibitors); Potency, µM (doses to about 46.2 µM), usual class: inhibitors; chicken DT40 Tdp1-/-;hTDP1 cells + 20 nM CPT, ATP luminescence, 48 h; actives 12% (n = 420,000); further: nearly all actives have a fitted effect of over 55% in size
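Chicken DT40 Tdp1-/- cells stably complemented with human TDP1 were seeded at 400 cells/well in medium containing 20 nM camptothecin, exposed to pin-transferred compounds, and grown at 37 °C for at least 48 hr. Viability was read as ATP luminescence.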
12-LOX inh = blocks human arachidonate 12S-lipoxygenase; P18054; purified 12hLO, xylenol orange hydroperoxide absorbance; Potency, µM (top dose mostly 108 µM), usual class: inhibitors; actives 1.1% (n = 580,000)
Target sequence (P18054 whole entry, looked up): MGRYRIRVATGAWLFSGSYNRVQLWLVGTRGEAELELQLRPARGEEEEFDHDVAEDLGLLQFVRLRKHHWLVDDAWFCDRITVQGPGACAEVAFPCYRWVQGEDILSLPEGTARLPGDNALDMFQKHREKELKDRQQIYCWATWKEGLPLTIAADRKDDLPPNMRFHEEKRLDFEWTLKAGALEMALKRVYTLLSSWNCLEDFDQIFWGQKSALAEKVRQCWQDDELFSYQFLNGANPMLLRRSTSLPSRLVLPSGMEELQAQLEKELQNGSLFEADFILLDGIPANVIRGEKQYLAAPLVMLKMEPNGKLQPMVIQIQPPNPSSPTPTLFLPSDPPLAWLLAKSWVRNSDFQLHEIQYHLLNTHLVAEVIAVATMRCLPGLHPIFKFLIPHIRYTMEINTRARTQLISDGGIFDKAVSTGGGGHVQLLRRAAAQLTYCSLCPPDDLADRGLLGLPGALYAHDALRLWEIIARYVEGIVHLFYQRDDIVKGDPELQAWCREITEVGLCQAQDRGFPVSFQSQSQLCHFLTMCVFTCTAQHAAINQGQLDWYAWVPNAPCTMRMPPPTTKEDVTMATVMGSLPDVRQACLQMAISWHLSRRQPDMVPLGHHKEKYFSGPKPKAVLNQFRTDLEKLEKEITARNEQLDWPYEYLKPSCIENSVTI
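Purified human 12hLO (150 nM final) in 25 mM Hepes, 0.01% Triton X-100, pH 7.0 was preincubated 15 min at room temperature with compound. Then 40 uM arachidonic acid was added, 30 min. Hydroperoxide was read by Fe-XO absorbance ratio 573/405 nm.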
HT1080 IDH1KD tx = kills HT-1080 cells with IDH1 knockdown | HT-1080 IDH1 knockdown viability, ATP luminescence, 48 h | Potency, µM (series often up to 46.1 µM), usual class: cytotoxic | actives 2% (n = 360,000) | AID 686971
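IDH1KD HT-1080 cells, 750/well, RPMI + 5% FBS; compound pinned after 2 h settling; 48 h, 37 °C; CellTiter-Glo luminescence; % activity normalised to DMSO and no-cell wells; curves fitted, classed by r2 and efficacy.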
TDP1 cell noCPT = qHTS for Inhibitors of human tyrosyl-DNA phosphodiesterase 1 (TDP1): qHTS in cells in absence of CPT; actives 15% (n = 420,000); DT40 Tdp1-/- hTDP1 cells, no CPT, ATP luminescence, 48 h; Potency, µM (titrated, usually from 46.2 µM), usual class: inhibitors; further: nearly all actives have a fitted effect of over 55% in size
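A cellular qHTS used chicken DT40 cells lacking endogenous Tdp1 but carrying stably transfected human TDP1. Compounds were applied without camptothecin, and cell growth kinetics were judged by ATP-dependent luminescence after ≥48 hr.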
IL-1B inflam inh = blocks inflammasome-driven IL-1 beta release | AID 743279 | activity change, % at 57.5 µM | actives 4.7% (n = 360,000) | THP-1 LPS/ATP IL-1B secretion, AlphaLISA, 16 h; stronger effect = lower value; in the data active means activity change below about -50%; inconclusive means mostly about -30% to -49%
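Secreted IL-1B measured by AlphaLISA bead assay after 16 h compound exposure of THP-1 cells; compounds (final up to 57.5 uM) added 1 h before LPS (250 ng/mL) and ATP (1.25 mM) stimulation; lower signal means less secretion.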
HT1080NT lethal = kills 2HG-producing HT-1080-NT fibrosarcoma cells; HT-1080-NT fibrosarcoma viability, CellTiter-Glo ATP luminescence, 48 h; Potency, µM (titrated, usually from 46.1 µM), hits mostly cytotoxic; actives 1.6% (n = 360,000); AID 686970;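 further: NT is the 2HG producing partner of a matched IDH1 knockdown line; nearly all actives have a fitted effect of over 55% in size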
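Viability by CellTiter-Glo luminescence after 48 h compound exposure at 37C of HT-1080-NT cells (750/well, RPMI, 5% FBS). % activity scaled between DMSO wells and medium-only wells, then curve-fitted and categorized by curve class.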
Hits are given with their value; – = inactive; ? = inconclusive; · = not tested or not shown; ! = repeats disagree. The sample as a whole holds a higher share of hits than the screen did. Unless noted, the call rests on the fitted dose curve; in most records, active means well fitted curve in the direction sought with a large enough effect; inconclusive means small, poorly fitted or top-dose-only effect, or another doubt; inactive means no such curve, though single readings can be large; an effect the other way counts as inactive or inconclusive.

SMILES	TDP1 cell CPT	12-LOX inh	HT1080 IDH1KD tx	TDP1 cell noCPT	IL-1B inflam inh	HT1080NT lethal
Nc1cccnc1Sc1cccc(Cl)c1	–	?	–	–	–	–
COc1ccccc1C(CNC(=O)C(CCSC)NC(=O)c1ccccc1Cl)N1CCCC1 (stereo not drawn)	?	–	–	–	–	–
COc1ccc(C(=O)/C=C/c2cn(CC(O)CN3CCc4ccccc43)c3ccccc23)cc1OC (stereo not drawn)	3.26µM	–	·	4.11µM	·	·
O=C(CSCc1nc2cccnc2n1C1CCCCC1)NCc1cccc(Br)c1	16µM	–	·	21µM	·	·
COc1ccc(C(CC(=O)Nc2ccc(C)c(C)c2)N2Cc3ccccc3C2=O)cc1OC (stereo not drawn)	15µM	–	·	21µM	·	·
CC(=O)N1CCCc2cc(S(=O)(=O)N3CCCC(C(=O)NCc4ccc(C)cc4)C3)ccc21 (stereo not drawn)	18µM	–	–	23µM	–	–
COc1ccc(CN(C)C[C@@H]2OCCCC[C@H](C)Oc3ccc(NC(=O)Nc4ccc(F)cc4)cc3C(=O)N([C@H](C)CO)C[C@H]2C)cc1	?	?	?	?	?	20.6µM
CCCS(=O)(=O)Nc1cccc(-c2ccc3nnc(C)n3n2)c1	?	–	–	?	–	–
Cc1cc(C)nc(N2CCC(C(=O)NCc3ccccc3)CC2)n1	–	–	–	–	–	–
COc1cccc(C2C3=C(CCCC3=O)Nc3c(C#N)cnn32)c1OC (stereo not drawn)	·	–	·	·	·	·
CCc1ccc(CNC(=O)C2CCN(S(=O)(=O)N3CCC(C)CC3)CC2)cc1	?	–	–	25.9µM	–	–
Cc1cc2c(C)cc(=O)[nH]c2cc1NC(=O)CCl	5.2µM	?	?	2.3µM	-96	?
Cc1ccc(NC(=O)CN(C)C(C)C(=O)Nc2ccc(S(=O)(=O)N3CCCC3)cc2)cc1 (stereo not drawn)	18.4µM	–	–	23.1µM	–	–
COC(=O)Cn1c(CN2CCN(c3ccccc3F)CC2)nc2c1c(=O)n(C)c(=O)n2C	5.8µM	–	–	8.2µM	–	–
Brc1cccc(-c2nnc(SCc3ccon3)n2-c2ccccc2)c1	?	–	–	15µM	–	–
COc1ccc(C(c2c(NC(C)=O)sc3c2CCCC3)N2CCN(CCO)CC2)cc1OC (stereo not drawn)	–	–	–	–	–	–
Cc1c(O)ccc(/C(Cc2ccc3ccccc3n2)=N\N)c1O	7.3µM	–	?	10µM	–	–
O=C(CN1C(=O)NC2(CCCC2)C1=O)Nc1nc2ccccc2[nH]1	–	–	–	–	–	–
O=C1C=C(NCc2ccc(Cl)cc2)CC(c2ccco2)C1 (stereo not drawn)	23µM	–	?	?	–	–
CCc1cc2c(CN3CCN(c4ccccc4)CC3)cc(=O)oc2cc1O	·	–	·	·	·	·
CCN1CCN(CCNC(=O)c2ccc(/C=C3\Sc4ccccc4N(Cc4ccccc4F)C3=O)cc2)CC1	?	?	20.6µM	?	–	16.4µM
COc1ccccc1-c1nnc(SCC(=O)N2CCN(C(C)=O)CC2)n1N	·	–	·	·	·	·
C=CCNc1nc(C(=O)OCC(=O)c2ccc(C(C)C)cc2)cs1	·	–	·	·	·	·
COc1cc(SC#N)ccc1N=Cc1c(C)[nH]n(-c2ccc(C)c(C)c2)c1=O	3.3µM	–	15µM	2.6µM	-98	21µM
CCOc1ccccc1/C=C/c1onc(C)c1S(=O)(=O)N1CCC(C(=O)N(CC)CC)CC1	14.6µM	–	–	16.4µM	–	–
SMILES	TDP1 cell CPT	12-LOX inh	HT1080 IDH1KD tx	TDP1 cell noCPT	IL-1B inflam inh	HT1080NT lethal
CC(C)CN(CC(=O)NC(=O)NC(C)C)C1CC1	·	–	·	·	·	·
O=C(Cc1cccs1)N1CCOc2ccc(CN3CCCCC3)cc2C1	·	–	·	·	·	·
CC(=O)c1cnn(-c2cc(Oc3ccc(S(=O)(=O)c4ccccc4)cc3)nc(C)n2)c1C	·	–	·	·	·	·
CCCOc1cccc(C(=O)Nc2cc(-c3nc4ccccc4[nH]3)ccc2C)c1	16µM	–	·	16µM	·	·
O=C(CCS(=O)(=O)c1ccc(Cl)cc1)N1CCN(c2ccccc2F)CC1	–	–	–	–	–	–
CCc1nnc(NC(=O)C2Cc3ccccc3CN2S(=O)(=O)CC)s1 (stereo not drawn)	–	–	–	–	–	–
COc1ccc(-c2cc(-c3ccccc3)nc3c2COc2ccccc2-3)cc1	–	–	·	–	·	·
